Source: PubChem BioAssay (NCATS)
“And” between values parts separate entries of the source, which are not always exact repeats. Equal entries are not always repeated. Values without a mark were called inactive. Records with an inconclusive call do not appear. Where a call stands in place of a potency, no number is given. The source made the active and inactive calls. Unless noted, calls come from the whole dose curve; as a rule, active = well fitted curve in the direction sought with a large enough effect; inconclusive = small, poorly fitted or top-dose-only effect, or another doubt; inactive = no such curve, though single readings can be large; an effect the other way counts as inactive or inconclusive.

Columns and labels:
[1] = Cell Viability - HUV-EC-C (AID 542);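 note: cells exposed to compound for 40 hours; nearly all actives have a fitted effect of over 35% in size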
Procedure, shortened: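 Decrease in cellular ATP, quantified by luciferase luminescence, reflects toxicity in normal human vascular endothelial HUV-EC-C cells given compound for 40 hr in complete culture medium. Values are AC50s from concentration-response curves.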

[2] = Cell Viability - Mesenchymal (AID 546); details: mesenchymal cells viability, qHTS; activity change, negative = cytotoxicity: at 91.7 µM (top of the series);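 note: cells exposed to compound for 40 hours before reading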
Procedure, shortened: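 Normal human renal glomerulus-derived kidney mesenchymal cells, 1000 per well in complete medium, were treated with compounds for 40 hr at 37 °C. Viability was read as intracellular ATP by CellTiter-Glo luminescence; AC50 values came from Hill-equation fits of qHTS concentration-response data.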

[3] = Cellular Toxicity (caspase-3) Jurkat (AID 655); details: Jurkat caspase-3 activation, luminescence; caspase-3 activation: at 92.2 µM (top of the series), DMSO = 0%, tamoxifen = 100%;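 note: cells exposed to compound for 16 h at 37 °C before reading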
Procedure, shortened: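 Jurkat cells (5000/well) in complete medium exposed 16 h at 37 C; caspase-3/7 activity read by Caspase-Glo luminescence after 20 min at room temperature. Normalized to DMSO and 100 uM tamoxifen; AC50 from Hill fits.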

[4] = Cellular Toxicity (caspase-3) HUV-EC-C (AID 656)
Procedure, shortened: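 HUV-EC-C cells (1000/well) in complete medium, compound-treated 16 h at 37 °C; caspase-3/7 activity read by Caspase-Glo 3/7 luminescence. Normalized to DMSO (basal) and 100 uM tamoxifen (100%); AC50 from Hill-equation concentration-response fits.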

[5] = Cellular Toxicity (caspase-3) SHSY5Y (AID 657)
Procedure, shortened: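 SH-SY5Y human neuroblastoma cells, 1500/well, exposed to compound for 16 hours at 37 °C in complete medium. Caspase-3/7 activity read by Caspase-Glo luminescence after 1 hr at room temperature, normalized to DMSO and 10 uM staurosporine; AC50 from Hill fit.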

[6] = Cellular Toxicity (caspase-3) MRC-5 (AID 659)
Procedure, shortened: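 Luminescence from caspase-cleaved aminoluciferin substrate (Caspase-Glo 3/7, 1 hr RT) reports caspase 3/7 activity in MRC-5 lung fibroblasts after 16 hr compound exposure. Normalized to DMSO basal and 10 uM staurosporine as 100%; AC50 from Hill fits.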

[7] = Cellular Toxicity (caspase-3) Mesangial (AID 660);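 note: cells exposed to compound for 16 h before the caspase read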
Procedure, shortened: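 Concentration-response qHTS: compound-induced rise in caspase 3/7 luminescence in human mesangial cells after 16 h, normalized to DMSO and 100 uM tamoxifen controls.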

[8] = Cellular Toxicity (caspase-3) SK-N-SH (AID 661)
Procedure, shortened: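 Caspase 3/7 activation is measured as a luminescence increase from aminoluciferin released by substrate cleavage in SK-N-SH cells after 16 hr compound treatment; values are AC50 from concentration-response curves.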

[9] = Cellular Toxicity (caspase-3) N2a (AID 665);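 note: compound exposure lasted 16 h at 37 °C before readout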
Procedure, shortened: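 Plated mouse neuroblastoma N2a cells received titrated compounds for 16 h in complete medium. Caspase activity was then detected with a peptide-aminoluciferin luminescent reagent.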

[10] = Cellular Toxicity (caspase-3) NIH 3T3 (AID 666);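 note: caspase signal read after 16 h compound exposure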
Procedure, shortened: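 Concentration-response qHTS in NIH 3T3 mouse fibroblasts scores caspase-3/7 activation as rising luminescence after 16 hr compound exposure. Signals are scaled between DMSO-only and 100 uM tamoxifen.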

[11] = Cellular Toxicity (caspase-3) Renal Proximal Tubule (AID 667); details: Potency: caspase-3 activation;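 note: cells exposed to compound for 16 hours at 37 °C before detection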
Procedure, shortened: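 Freshly isolated primary rat kidney proximal tubule cells, 1000/well, treated 16 hr at 37 °C, then Caspase-Glo 3/7 luminescence after 1 hr. Normalized to DMSO and 10 uM staurosporine; AC50 from Hill fit.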

[12] = Cell Viability - LYMP1-002 - Assay at 16 hr (AID 948)
Procedure, shortened: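 LYMP1-002 human lymphoblastoid cells, 2500/well, were treated with compounds for 16 hr at 37 C in complete medium. Viability was read as intracellular ATP by CellTiter-Glo luminescence, and AC50 was derived from a Hill fit to concentration-response data.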

[13] = MultiTox-Fluor Cytotoxicity Assay - LYMP1-003 - Dead Cells (AID 961); note: nearly all actives have a fitted effect of over 70% in size
Procedure, shortened: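 Acute toxicity is scored as increased dead-cell protease activity in human lymphoblastoid LYMP1-003 cells after 16 h compound exposure in complete culture medium. Activity is normalized to DMSO basal and 15 uM tetraoctylammonium bromide as full response.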

[14] = Cell Viability - LYMP1-003 - Assay at 24 hr (AID 963)
Procedure, shortened: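 Acute toxicity in LYMP1-003 lymphoblastoid cells: 24 hr compound treatment at 37 C, ATP measured with CellTiter-Glo after 30 min at room temperature. AC50 derived by fitting the Hill equation to qHTS titrations.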

[15] = Cell Viability - LYMP2-003 (AID 965);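 note: cells exposed to compounds for 24 h before reading; nearly all actives have a fitted effect of over 50% in size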; note: potency is the fitted concentration of half-maximal effect
Procedure, shortened: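 Human lymphoblastoid LYMP2-003 cells, 2500/well, exposed to compounds for 24 h at 37 C in complete medium. Viability read as intracellular ATP by CellTiter-Glo luminescence; AC50 from Hill-equation fits of qHTS concentration-response data.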

[16] = Cell Viability - LYMP2-026 (AID 989); note: nearly all actives have a fitted effect of over 50% in size
Procedure, shortened: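 Concentration-dependent loss of intracellular ATP in human lymphoblastoid cells after 24 hr at 37 C, quantified by luciferase luminescence. AC50 derived from standard Hill equation.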

[17] = Cell Viability - LYMP1-002 - Assay at 24 hr (AID 993)
Procedure, shortened: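 qHTS, LYMP1-002 lymphoblastoid, 24 h cpd, 37 C, CellTiter-Glo ATP luminescence; AC50 via Hill eq.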

[18] = qHTS Assay for Identification of Small Molecule Inducers of Hypoxia Response (AID 2120; active = well fitted curve in the direction sought with a large enough effect in the signal ratio, with a control signal flat, not every such curve was filed as active; the % refers to the signal ratio)
Procedure, shortened: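 Induction of beta-lactamase reporter activity was measured in CellSensor HRE-bla ME-180 cells after 17 h compound treatment at 37 degrees C, using CCF4 substrate and the 460nm/530nm emission ratio to derive AC50 values.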

[19] = molecular target: Peroxisome proliferator-activated receptor alpha (Homo sapiens) (UniProt Q07869); test: qHTS assay for small molecule agonists of the peroxisome proliferator-activated receptor alpha (PPARalpha) signaling pathway (AID 651778); details: PathHunter PPARalpha complementation, chemiluminescence, 6 h; max response: hits give high values
Chain of Peroxisome proliferator-activated receptor alpha (Homo sapiens) (Q07869 whole entry, looked up): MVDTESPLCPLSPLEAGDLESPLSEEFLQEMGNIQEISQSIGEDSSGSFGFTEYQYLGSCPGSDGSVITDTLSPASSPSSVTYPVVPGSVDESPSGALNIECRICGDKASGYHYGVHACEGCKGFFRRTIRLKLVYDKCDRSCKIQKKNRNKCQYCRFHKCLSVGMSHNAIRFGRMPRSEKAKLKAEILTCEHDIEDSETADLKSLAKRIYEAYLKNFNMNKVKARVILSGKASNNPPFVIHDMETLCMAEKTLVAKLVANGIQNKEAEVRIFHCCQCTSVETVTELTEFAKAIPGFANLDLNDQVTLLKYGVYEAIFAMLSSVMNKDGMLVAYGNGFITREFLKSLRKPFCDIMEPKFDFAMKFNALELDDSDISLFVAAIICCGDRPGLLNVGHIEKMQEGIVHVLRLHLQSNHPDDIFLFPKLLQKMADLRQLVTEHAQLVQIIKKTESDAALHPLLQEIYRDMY
Procedure, shortened: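 Cells plated at 2,000/well and held overnight at 37 C, 5% CO2, then compound added by pin tool for 6 hr; after PathHunter detection reagent and 60 min at room temperature, chemiluminescence from enzyme complementation was read.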

[20] = qHTS assay for cell viability of the p53RE-bla HCT-116 cell line (AID 743292); note: nearly all actives have a fitted effect of over 55% in size
Procedure, shortened: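 In this qHTS counter-screen, metabolically competent p53RE-bla HCT-116 cells were counted via their ATP content. Compounds were applied for 16 h at 37 C and luciferase-coupled luminescence was measured.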

Row | Structure (SMILES) | Potency [1] | Potency [2] | Potency [3] | Potency [4] | Potency [5] | outcome [6] | outcome [7] | outcome [8] | outcome [9] | outcome [10] | Potency [11] | Potency [12] | Potency [13] | Potency [14] | Potency [15] | Potency [16] | Potency [17] | Potency [18] | max response [19] | Potency [20]
1 | C=CC(=O)CC | inactive | inactive | inactive | inactive | inactive | inactive | inactive | inactive | inactive | inactive | inactive | inactive | inactive | inactive | inactive | inactive | inactive | inactive | 8.86% | inactive
2 | CC(C)COC(=O)COc1cc(Cl)c(Cl)cc1Cl | inactive | inactive | inactive | inactive | inactive | inactive | inactive | inactive | inactive | inactive | inactive | inactive | inactive | inactive | inactive | inactive | inactive | inactive | 9.61% | inactive
3 | CCOc1ccc2nc(N)sc2c1 | inactive | inactive | inactive | inactive | inactive | inactive | inactive | inactive | inactive | inactive | inactive | inactive | inactive | inactive | inactive | inactive | inactive | inactive | -0.23% | inactive
4 | Brc1ccc(-c2ccccc2)cc1 | inactive | inactive | inactive | inactive | inactive | inactive | inactive | inactive | inactive | inactive | inactive | inactive | inactive | inactive |  | inactive | inactive | inactive | -2.37% | inactive
5 | O=CC(=O)c1ccccc1 | inactive | inactive | inactive | inactive | inactive | inactive | inactive | inactive | inactive | inactive | inactive | inactive |  | inactive | inactive |  | inactive | inactive | -2.48% | inactive
6 | O=C(OCC1CO1)C1CCCCC1C(=O)OCC1CO1 (stereo unspecified) | inactive | inactive |  | inactive | inactive | inactive | inactive | inactive | inactive | inactive | inactive | inactive |  | inactive | 50.1 µM (active) |  | inactive | inactive | 11.4% | inactive
7 | Nc1ccc(-c2ccc(N)c(O)c2)cc1O | inactive | inactive |  | inactive | inactive | inactive |  | inactive | inactive | inactive | inactive | inactive | inactive | inactive |  | inactive | inactive | inactive | -5.39% | inactive
8 | c1ccc2ncccc2c1 | inactive | inactive | inactive | inactive | inactive | inactive | inactive | inactive | inactive | inactive | inactive | inactive | inactive | inactive | inactive | inactive | inactive | inactive | -2.05% | inactive
9 | c1cc2c3c(c1)ccc1cccc(c13)C2 | inactive | inactive | inactive | inactive | inactive | inactive | inactive | inactive | inactive | inactive | inactive | inactive | inactive | inactive | inactive | inactive | inactive | inactive | 6.26% | inactive
10 | CCNC(=S)NCC | inactive | inactive | inactive | inactive | inactive | inactive | inactive | inactive | inactive | inactive | inactive | inactive | inactive | inactive | inactive | inactive | inactive | inactive | -2.88% | inactive
11 | C=C(C#N)C(=O)OCC | inactive | inactive | inactive | inactive | inactive | inactive | inactive | inactive | inactive | inactive | inactive | inactive | inactive | inactive | inactive | inactive | inactive | inactive | -1.15% | inactive
12 | CCCCC(CC)COC(=O)COc1ccc(Cl)cc1Cl (stereo unspecified) | inactive | inactive | inactive | inactive | inactive | inactive | inactive | inactive | inactive | inactive | inactive | inactive | inactive | inactive | inactive | inactive | inactive | inactive | -1.4% and -1.03% | inactive
13 | Cc1ccc2ccc3cccc4ccc1c2c34 | inactive | inactive | inactive | inactive | inactive | inactive | inactive | inactive | inactive | inactive | inactive | inactive | inactive | inactive | inactive | inactive | inactive | inactive | -2.03% | inactive
